In PubChem BioAssay (Tox21):
Inconclusive results are not listed. Activity calls are given as the source filed them. Unless noted, calls follow the shape of the full dose curve.

How the values were obtained:
[1] = Nuclear factor erythroid 2-related factor 2/antioxidant responsive element (Nrf2/ARE) small molecule agonists: qHTS cell viability counter screen in human keratinocytes (AID 1919968; active = well fitted curve in the direction sought with a large enough effect in the repeat runs; an effect the other way counts as inactive or inconclusive; also: nearly all actives have a fitted effect of over 55% in size)
In short: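 After a 5 h attachment period, ARE-reporter keratinocytes were dosed with compounds in DMSO and then cultured 23 h at 37 C. Cell viability came from CellTiter-Fluor signal read after a further 1 h.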

[2] = Nuclear factor erythroid 2-related factor 2/antioxidant responsive element (Nrf2/ARE) small molecule agonists: luciferase reporter gene qHTS assay in human keratinocytes (AID 1919969); also: nearly all actives have a fitted effect of over 35% in size; also: potency is read from the fitted curve at half-maximal effect
[3] = target: Gonadotropin-releasing hormone receptor (Homo sapiens) (UniProt P30968); experiment: Human gonadotropin-releasing hormone receptor (GnRHR) small molecule agonists, calcium flux assay in GnRHR-HEK293 cells (AID 1920063); also: nearly all actives have a fitted effect of over 35% in size
Gonadotropin-releasing hormone receptor (Homo sapiens), sequence (P30968 whole entry, looked up): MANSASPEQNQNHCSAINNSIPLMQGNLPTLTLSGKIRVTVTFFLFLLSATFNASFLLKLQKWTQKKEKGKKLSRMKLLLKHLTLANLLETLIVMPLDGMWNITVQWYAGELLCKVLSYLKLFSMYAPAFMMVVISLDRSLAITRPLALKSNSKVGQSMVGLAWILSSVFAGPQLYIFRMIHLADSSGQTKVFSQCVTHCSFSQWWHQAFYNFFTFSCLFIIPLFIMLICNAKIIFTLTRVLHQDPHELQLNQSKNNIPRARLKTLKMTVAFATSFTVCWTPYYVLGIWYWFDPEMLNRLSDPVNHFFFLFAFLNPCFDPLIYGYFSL
In short: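 We seeded human GnRHR-expressing HEK293 cells for 18 hours, loaded them with calcium dye for an hour at 37 C, added test compounds, and recorded fluorescence intensity kinetically for three minutes.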

[4] = target: KiSS-1 receptor (Homo sapiens) (UniProt Q969F8); experiment: Human kisspeptin (KISS1R) small molecule agonists, calcium flux assay in KISS1R-HEK293 cells (AID 1920064; active = well fitted curve in the direction sought with a large enough effect in the repeat runs; an effect the other way counts as inactive or inconclusive)
KiSS-1 receptor (Homo sapiens), sequence (Q969F8 whole entry, looked up): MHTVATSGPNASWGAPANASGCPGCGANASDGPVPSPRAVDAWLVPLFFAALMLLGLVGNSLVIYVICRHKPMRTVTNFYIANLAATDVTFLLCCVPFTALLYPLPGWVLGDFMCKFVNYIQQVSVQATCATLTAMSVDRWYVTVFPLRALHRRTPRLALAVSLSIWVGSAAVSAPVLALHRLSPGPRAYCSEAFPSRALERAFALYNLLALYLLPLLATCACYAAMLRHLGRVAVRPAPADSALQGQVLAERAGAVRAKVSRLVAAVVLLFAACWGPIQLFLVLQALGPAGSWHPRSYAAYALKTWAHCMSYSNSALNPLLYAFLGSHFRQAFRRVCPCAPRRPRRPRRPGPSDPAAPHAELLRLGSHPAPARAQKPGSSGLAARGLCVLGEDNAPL
In short: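 Kinetic calcium assay, 1 s sampling over 3 min at Ex/Em 480/540, in HEK293 cells engineered with human KISS1R; compounds delivered in DMSO after 1 h dye loading.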

[5] = G protein-coupled receptor (GPCR) small molecule agonists, calcium flux assay: HEK293 wild type cell line counter screen (AID 1920065)
In short: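 Calcium-sensitive dye, loaded 1 h at 37 C into cells cultured 18 h, reports compound-evoked calcium release as fluorescence (Ex/Em 480/540), measured over 3 min. Agonist mode; 15-point titrations, triplicate.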

[6] = p53 small molecule agonists, cell-based qHTS assay with human liver microsomes (AID 1963577);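 also: p53 response element beta-lactamase reporter cells with liver microsomes plus NADPH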
In short: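 HLM-supplemented p53RE-bla reporter assay: 16 h compound exposure at 37 C, microsomes and NADPH each 0.5 mg/mL final, read by fluorescence intensity.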

[7] = p53 small molecule agonists, cell-based qHTS assay with rat liver microsomes (AID 1963578)
In short: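 Quantitative HTS of the Tox21 10K library: p53RE-bla cells, rat liver microsomes plus NADPH at 0.5 mg/mL final each, 16 h at 37 C, beta-lactamase fluorescence detection.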

[8] = p53 small molecule agonists, cell-based qHTS assay with human liver microsomes: qHTS cell viability counter screen (AID 1963579); also: nearly all actives have a fitted effect of over 45% in size
In short: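 Viability of p53RE-bla cells is measured as CellTiter-Glo luminescence following a 16 h, 37 C incubation with compound, liver microsomes from human donors and NADPH.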

[9] = p53 small molecule agonists, cell-based qHTS assay with rat liver microsomes: qHTS cell viability counter screen (AID 1963580); also: nearly all actives have a fitted effect of over 45% in size
In short: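 Intracellular ATP, by CellTiter-Glo luminescence, defines viability. HCT-116 p53RE-bla cells, 4,000 per well, were compound-treated in the presence of rat liver microsomes and NADPH for 16 h at 37 C.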

[10] = p53 small molecule agonists, cell-based qHTS assay: qHTS cell viability counter screen (AID 1963581); also: nearly all actives have a fitted effect of over 45% in size
In short: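 Following 5 h attachment, HCT-116 p53RE-bla cells took up compound for 16 h at 37 C; the reporter was read with B/G FRET substrate (2 h RT), and viability then via CellTiter-Glo ATP luminescence.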

[11] = p53 small molecule agonists, cell-based qHTS assay (AID 1963582; active = well fitted activation curve with a large enough effect in the signal ratio in the repeat runs, not every such curve was filed as active; the % refers to the signal ratio)
In short: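 In this cell-based concentration-response screen, a p53 response element drives beta-lactamase; cells received DMSO-borne compounds after 5 h culture and were incubated a further 16 h before FRET substrate development.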

[12] = target: 5-hydroxytryptamine receptor 2A (Homo sapiens) (UniProt P28223); experiment: 5-hydroxytryptamine receptor 2A (HTR2A) small molecule antagonists, cell-based qHTS assay (AID 1963586); also: nearly all actives have a fitted effect of over 45% in size; also: potency is read from the fitted curve at half-maximal effect
5-hydroxytryptamine receptor 2A (Homo sapiens), sequence (P28223 whole entry, looked up): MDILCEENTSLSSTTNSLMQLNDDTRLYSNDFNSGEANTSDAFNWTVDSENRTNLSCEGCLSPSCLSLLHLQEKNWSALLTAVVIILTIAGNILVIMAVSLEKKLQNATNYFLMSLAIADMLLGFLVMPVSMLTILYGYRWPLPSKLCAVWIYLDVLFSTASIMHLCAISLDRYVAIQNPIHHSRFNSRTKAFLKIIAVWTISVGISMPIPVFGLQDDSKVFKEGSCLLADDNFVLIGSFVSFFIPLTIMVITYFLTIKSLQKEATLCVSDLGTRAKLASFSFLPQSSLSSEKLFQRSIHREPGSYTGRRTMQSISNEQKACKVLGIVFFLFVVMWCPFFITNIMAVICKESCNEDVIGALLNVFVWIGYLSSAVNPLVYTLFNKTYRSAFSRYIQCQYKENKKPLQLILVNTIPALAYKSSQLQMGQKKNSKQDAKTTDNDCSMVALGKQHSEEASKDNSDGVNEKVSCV
In short: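 Antagonist-mode intracellular calcium assay: DOI (4 nM) added after 5 min compound pre-incubation at room temperature to dye-loaded HTR2A-CHO cells. Fluorescence followed for 3 min, sampled every second.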

[13] = target: 5-hydroxytryptamine receptor 2A (Homo sapiens) (UniProt P28223); experiment: 5-hydroxytryptamine receptor 2A (HTR2A) small molecule agonists, cell-based qHTS assay (AID 1963587); also: nearly all actives have a fitted effect of over 30% in size
In short: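 Kinetic calcium-flux fluorescence (2 min, 1 sec intervals) after compound addition in agonist mode. HTR2A-CHO cells were cultured 18 h, then dye-loaded 1 h at 37 C.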

[14] = target: Muscarinic acetylcholine receptor M1 (Homo sapiens) (UniProt P11229); experiment: Cholinergic receptor muscarinic 1 (CHRM1) small molecule antagonists, cell-based qHTS assay (AID 1963588); also: nearly all actives have a fitted effect of over 40% in size
Muscarinic acetylcholine receptor M1 (Homo sapiens), sequence (P11229 whole entry, looked up): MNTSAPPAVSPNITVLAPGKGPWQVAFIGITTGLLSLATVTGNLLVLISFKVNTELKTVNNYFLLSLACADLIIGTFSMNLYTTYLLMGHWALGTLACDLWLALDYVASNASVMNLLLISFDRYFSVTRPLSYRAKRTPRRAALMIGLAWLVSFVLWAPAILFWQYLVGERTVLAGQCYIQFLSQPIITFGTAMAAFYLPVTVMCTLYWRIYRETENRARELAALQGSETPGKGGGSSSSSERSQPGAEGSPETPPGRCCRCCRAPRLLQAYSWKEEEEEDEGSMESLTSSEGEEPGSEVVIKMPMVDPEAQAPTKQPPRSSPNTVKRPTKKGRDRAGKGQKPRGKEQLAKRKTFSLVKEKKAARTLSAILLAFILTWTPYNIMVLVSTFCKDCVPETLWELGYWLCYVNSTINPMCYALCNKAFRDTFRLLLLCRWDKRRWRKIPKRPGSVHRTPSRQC
In short: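 CHRM1-CHO calcium-flux assay, antagonist mode. Cells were seeded 18 h, dye-loaded 1 h at 37 C and given compound for 5 min at RT, then acetylcholine was added at 50nM. FDSS fluorescence was read 3 min; 15 concentrations, three runs.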

[15] = target: Muscarinic acetylcholine receptor M1 (Homo sapiens) (UniProt P11229); experiment: Cholinergic receptor muscarinic 1 (CHRM1) small molecule agonists, cell-based qHTS assay (AID 1963589); also: nearly all actives have a fitted effect of over 35% in size
In short: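 Measures agonist-induced intracellular calcium rise. Stable human CHRM1 CHO line, 1 h dye load at 37 C, compounds from DMSO, kinetic fluorescence read.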

[16] = cAMP Responsive Elements (CRE) small molecule agonists, cell-based qHTS assay (AID 1963590)
In short: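 A CRE-responsive beta-lactamase reporter in HEK 293T cells was used. Treatment ran 3 h at 37 C; detection used LiveBLAzer B/G FRET substrate for 2 h at room temperature.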

[17] = cAMP Responsive Elements (CRE) small molecule antagonists, cell-based qHTS assay (AID 1963591; active = well fitted inhibition curve with a large enough effect in the signal ratio in the repeat runs, not every such curve was filed as active; the % refers to the signal ratio)
In short: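 HEK293T cells carrying a CRE-driven beta-lactamase reporter receive compound and NKH477 (0.25 uM final) for 3 h. Fluorescence from LiveBLAzer B/G FRET substrate is read after 2 h at room temperature.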

[18] = target: Beta-2 adrenergic receptor (Homo sapiens) (UniProt P07550); experiment: Adrenergic beta2 receptor (ADRB2) small molecule antagonists, cell-based qHTS assay (AID 1963592); also: series mostly up to about 92 µM; nearly all actives have a fitted effect of over 50% in size
Beta-2 adrenergic receptor (Homo sapiens), sequence (P07550 whole entry, looked up): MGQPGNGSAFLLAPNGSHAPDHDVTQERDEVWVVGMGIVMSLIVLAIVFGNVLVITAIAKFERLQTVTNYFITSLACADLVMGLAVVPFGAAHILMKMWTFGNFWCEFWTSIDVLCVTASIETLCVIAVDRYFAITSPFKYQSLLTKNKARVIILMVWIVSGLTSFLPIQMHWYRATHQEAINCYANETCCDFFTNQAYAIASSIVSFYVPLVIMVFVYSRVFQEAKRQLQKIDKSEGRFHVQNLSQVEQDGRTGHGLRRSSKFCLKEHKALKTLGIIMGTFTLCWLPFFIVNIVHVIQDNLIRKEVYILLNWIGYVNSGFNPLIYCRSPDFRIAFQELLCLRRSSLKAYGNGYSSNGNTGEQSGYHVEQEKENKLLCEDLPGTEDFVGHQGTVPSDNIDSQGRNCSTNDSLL
In short: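 Cells (CHO, stable ADRB2 overexpression) incubated 18-20hr at 37C; compounds added from DMSO; agonist mix (1nM isoproterenol, 100uM IBMX, 25uM Ro-20-1724) added; 0.5hr RT; d2-cAMP and anti-cAMP-cryptate added; 1hr RT; 665/615 nm read.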

[19] = target: Beta-2 adrenergic receptor (Homo sapiens) (UniProt P07550); experiment: Adrenergic beta2 receptor (ADRB2) small molecule agonists, cell-based qHTS assay (AID 1963593);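 also: CHO cells stably overexpressing human ADRB2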
In short: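 CHO cells stably over-expressing ADRB2 were plated overnight at 37C, then dosed with compounds plus a stimulation mix containing 100uM IBMX and 25uM Ro-20-1724 for 0.5hr at room temperature. cAMP was measured by HTRF competition, 1hr.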

[20] = target: D(2) dopamine receptor (Homo sapiens) (UniProt P14416); experiment: Dopamine D2 receptor (DRD2) small molecule agonists, cell-based qHTS assay (AID 1963594); also: nearly all actives have a fitted effect of over 35% in size
D(2) dopamine receptor (Homo sapiens), sequence (P14416 whole entry, looked up): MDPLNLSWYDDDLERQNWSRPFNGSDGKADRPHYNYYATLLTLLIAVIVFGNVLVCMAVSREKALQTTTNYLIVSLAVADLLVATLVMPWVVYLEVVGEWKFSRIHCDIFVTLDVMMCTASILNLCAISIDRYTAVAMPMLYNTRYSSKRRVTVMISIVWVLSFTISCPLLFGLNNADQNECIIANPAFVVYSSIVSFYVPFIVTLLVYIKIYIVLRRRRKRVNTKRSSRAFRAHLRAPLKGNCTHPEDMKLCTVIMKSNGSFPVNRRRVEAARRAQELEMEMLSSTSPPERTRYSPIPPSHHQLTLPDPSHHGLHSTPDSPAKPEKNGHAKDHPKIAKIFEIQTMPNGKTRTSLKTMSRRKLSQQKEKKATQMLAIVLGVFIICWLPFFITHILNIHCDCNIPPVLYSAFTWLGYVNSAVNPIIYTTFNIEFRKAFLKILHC
In short: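 cAMP accumulation in DRD2-HEK293 cells measured by HTRF after 1 h detection; compounds added 10 min before NKH477 (200nM […]) forskolin-analogue stimulation, 30 min at room temperature, with Ro20-1724 present at 0.1 mM final.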
% is scaled to controls: 0 for no effect and ±100 for the full control effect.

C[C@@H]1NC(=O)[C@@H](N)CNC(=O)[C@H](C2CCNC(N)=N2)NC(=O)/C(=C/NC(N)=O)NC(=O)[C@H](CNC(=O)C[C@@H](N)CCCN)NC1=O (stereo not given in full)
inactive: activity change, negative = cytotoxicity [1] -0.202% [at 0.349 µM] | activity, positive = activation [2] -0.551% [at 0.349 µM] | activity change [3] -0.0026% [at 0.217 µM, hits give high values] | activation [4] 4.86% [at 0.29 µM] | activation [5] -0.973% [at 0.217 µM] | activation [6] -0.0566% [at 0.249 µM] | activation [7] 0.811% [at 0.249 µM] | activity change, negative = cytotoxicity [8] 0.952% [at 0.249 µM] | activity change, negative = cytotoxicity [9] -3.72% [at 0.249 µM] | activity change, negative = cytotoxicity [10] -17.8% [at 0.249 µM] | activation [11] 5.76% [at 0.249 µM] | activity, negative = inhibition [12] 39.2% [at 0.233 µM] | activation [13] -0.558% [at 0.292 µM] | activity, negative = inhibition [14] -3.02% [at 0.232 µM] | activation [15] -0.0449% [at 0.29 µM] | activation [16] -0.384% [at 0.349 µM] | activity change, negative = inhibition [17] 0.0328% [at 0.349 µM] | activity change, negative = inhibition [18] 6.03% [at 0.349 µM] | activation [19] -2.39% [at 0.349 µM] | activation [20] -0.993% [at 0.349 µM]

O=[N+]([O-])c1ccc2c(c1)Cc1ccccc1-2
inactive: Potency [1] | Potency [2] | Potency [3] | Potency [4] | Potency [5] | Potency [6] | Potency [7] | Potency [8] | Potency [9] | Potency [10] | Potency [11] | Potency [12] | Potency [13] | Potency [14] | Potency [15] | Potency [16] | Potency [17] | Potency [18] | Potency [19] | Potency [20]

CCCCCCc1ccc(-c2ccc(C#N)cc2)cc1
inactive: Potency [1] | Potency [3] | Potency [4] | Potency [5] | Potency [6] | Potency [7] | Potency [8] | Potency [9] | Potency [10] | Potency [11] | Potency [12] | Potency [13] | Potency [14] | Potency [15] | Potency [16] | Potency [17] | Potency [18] | Potency [19] | Potency [20]
active: Potency [2] 13.4 µM

O=C(O)CCS
active: Potency [12] 3.41 µM
inactive: Potency [1] | Potency [2] | Potency [3] | Potency [4] | Potency [5] | Potency [6] | Potency [7] | Potency [8] | Potency [9] | Potency [10] | Potency [11] | Potency [13] | Potency [14] | Potency [15] | Potency [16] | Potency [17] | Potency [18] | Potency [19] | Potency [20]

O=C1OC[C@H](Cc2cccc(O)c2)[C@H]1Cc1cccc(O)c1
inactive: Potency [1] | Potency [2] | Potency [3] | Potency [4] | Potency [5] | Potency [6] | Potency [7] | Potency [8] | Potency [9] | Potency [10] | Potency [11] | Potency [12] | Potency [13] | Potency [14] | Potency [15] | Potency [16] | Potency [17] | Potency [18] | Potency [19] | Potency [20]

O=c1cc(CO)occ1O
inactive: Potency [1] | Potency [2] | Potency [3] | Potency [4] | Potency [5] | Potency [6] | Potency [7] | Potency [8] | Potency [9] | Potency [10] | Potency [11] | Potency [12] | Potency [13] | Potency [14] | Potency [15] | Potency [16] | Potency [17] | Potency [18] | Potency [19] | Potency [20]
